Reference: PubChem BioAssay AID652053 (Broad Institute, 2013)
Among all 1,300 compounds or so, about 930 (72%) were called active.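 How the source made its calls: active means fitted curve reaches 40% activation signal increase at or below the top valid tested concentration in every replicate test; inconclusive means replicate tests disagree in their calls; inactive means all replicate tests inactive, including effects opposite the expected signal rise.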 The set was probably picked from earlier hits. Not all results are given here. Entries with a potency or affinity are not part of this list.

test: suppression of miR-122 activity, Renilla luciferase sensor – cell-based, Huh7 psiCHECK-miR122, cherry-pick, dose response (AID 652053); details: Huh7 psiCHECK-miR122 Renilla luciferase reporter, 48 h; series mostly up to 35 µM

outcome, inactive:
C[C@H]1CN([C@@H](C)CO)C(=O)Cc2cc(NC(=O)Nc3cccc4ccccc34)ccc2O[C@@H]1CN(C)C(=O)NC1CCCCC1, CCC1(c2ccc(F)cc2)NC(=O)N(CC(=O)Nc2ccc(-c3nc4ccc(C)cc4s3)cc2)C1=O (stereo not given), COC(=O)c1sccc1NC(=S)Nc1ccc(F)cc1, COc1ccc(CCNC(=O)COC(=O)Cn2cnc3ccccc3c2=O)cc1, Cc1ccc(Nc2nc(C(=O)NCc3ccco3)cs2)cc1, O=c1c2c(nc3nc(SCc4ccccc4)[nH]n13)CCC2, Cc1ccc(CSc2nnc(-c3cccnc3)o2)cc1, CN(C[C@H]1N[C@@H](CO)[C@H]1c1ccc(-c2cccc(F)c2)cc1)S(C)(=O)=O, C[C@H]1CN([C@@H](C)CO)C(=O)c2cccc(NS(=O)(=O)c3ccccc3)c2O[C@H]1CN(C)Cc1ccc(C(=O)Nc2ccccc2N)cc1, C[C@@H]1CN([C@H](C)CO)C(=O)c2cccc(NS(=O)(=O)c3ccccc3)c2O[C@H]1CN(C)Cc1ccc(C(=O)Nc2ccccc2N)cc1, CCCCC(O)(CCCC)C(=O)NN(C(=O)OC)c1ccccc1, COc1ccc(C(=O)N[C@H](C(=O)Nc2nc3ccccc3[nH]2)C(C)C)cc1, CC(=O)N1[C@H](CNC(=O)C2CC2)[C@H](c2ccc(-c3ccccc3)cc2)[C@@H]1CO, O=C(N/N=C/c1cccc(F)c1)c1csc2c1CCCC2, CC(C)NC(=O)N1CC[C@@H]2[C@@H](CO)N(C)c3ccc(-c4cccc(F)c4)cc3[C@@H]21, CC(C)NC(=O)N1[C@H](CO)[C@@H]2c3ccccc3N(C(=O)c3ccccc3F)C[C@@H]21, O=C(NC[C@H]1N[C@H](CO)[C@H]1c1ccccc1)c1ccccc1F, CN1c2ccc(-c3cccc(F)c3)cc2[C@H]2[C@H](CCN2C(=O)C2CC2)[C@H]1CO, C[C@@H]1CN([C@@H](C)CO)C(=O)c2cccc(NC(=O)C3CCOCC3)c2O[C@H]1CN(C)Cc1ccc2c(c1)OCO2, C[C@@H]1CN([C@H](C)CO)C(=O)c2cccc(NC(=O)C3CCOCC3)c2O[C@H]1CN(C)Cc1ccc2c(c1)OCO2, C[C@@H]1CN([C@@H](C)CO)C(=O)c2cccc(NC(=O)C3CCOCC3)c2O[C@@H]1CN(C)Cc1ccc2c(c1)OCO2, C[C@@H]1CN([C@H](C)CO)C(=O)c2cccc(NC(=O)C3CCOCC3)c2O[C@@H]1CN(C)Cc1ccc2c(c1)OCO2, Cc1c(C(=O)Nc2ccccn2)oc2ccccc12, Cc1ccccc1N(C(=O)CCCC(=O)Nc1ccccn1)C(C(=O)NC1CCCC1)c1ccc(O)cc1 (stereo not given), O=C(NCCCN1CCN(Cc2ccccc2)CC1)c1nnc(Cc2c(F)cccc2Cl)o1, COC(=O)c1c(NC(C)=O)sc(Cc2ccccc2)c1C, O=C(Nc1ccccn1)c1cccc(S(=O)(=O)N2CCOCC2)c1, CCC(=O)N1[C@H](CNC(=O)COC)[C@@H](c2ccc(-c3ccccc3)cc2)[C@@H]1CO, Cc1ccc(S(=O)(=O)NCCC(=O)Oc2ccc3ccc(=O)oc3c2)cc1, Cc1ccc2[nH]c(CNC(=O)C3CCCCC3)cc2c1, C[C@@H]1CN([C@@H](C)CO)C(=O)Cc2cc(NC(=O)Nc3cccc4ccccc34)ccc2O[C@H]1CN(C)C(=O)NC1CCCCC1, Cc1ccc(OCC(=O)Nc2cccc3c2CCCC3)cc1C, COc1ccc(/C=N/NC(=O)COc2ccccc2-c2ccccc2)cc1, CCOc1ccc(N2C(=O)Nc3ccccc3C2(O)C(=O)NCc2ccc3c(c2)OCO3)cc1 (stereo not given), Cc1cc(Cl)c(S(=O)(=O)N2CCCCCC2)cc1OCC(=O)NC1CCCCC1, c1ccc(CSc2nnc(-c3cccnc3)o2)cc1, C=CC(C)n1c(Br)nc2c1c(=O)[nH]c(=O)n2C (stereo not given), CS(=O)(=O)N(CC(=O)Nc1cccc(F)c1)c1cccc([N+](=O)[O-])c1, Cc1c(-c2ccccc2)cn2c1-c1ccc(C)n1CC2, O=C(CN1CCOCC1)Nc1cc(Cl)ccc1Cl, CCn1c(CCNC(=O)c2ccc(OC)cc2)nnc1SCC(=O)Nc1ccccc1F, COc1cc(OC)c(-c2nc3cnccc3n2C)cc1OC, COC(=O)c1[nH]c2c(c1C)C(=O)CC(c1ccccc1)C2 (stereo not given), CCOC(=O)c1[nH]c2c(c1C)C(=O)CC(c1ccco1)C2 (stereo not given), CCC(=O)N1[C@H](CO)[C@H](c2ccccc2)[C@@H]1CN(CC)C(=O)c1cccc(F)c1, Cc1ccc(NCc2nnc(SCC(=O)Nc3ccccc3)n2CC2CCCO2)c(C)c1 (stereo not given), CC1CCN(C(=S)c2ccc(O)cc2)CC1, CC1CCN(S(=O)(=O)c2ccc(NC(=O)Cc3cccs3)cc2)CC1, COCC(=O)Nc1ccc2c(c1)[C@@H]1C[C@H](CC(=O)NCc3ccccc3)O[C@H](CO)[C@@H]1O2, O=C(C[C@@H]1C[C@H]2c3cc(NS(=O)(=O)c4ccc(F)cc4)ccc3O[C@H]2[C@H](CO)O1)NCc1ccc(Oc2ccccc2)cc1, C[C@@H]1CN([C@@H](C)CO)C(=O)c2cc(N(C)C)ccc2O[C@@H]1CN(C)C(=O)Nc1ccc(F)cc1, COc1ccc(NC(=O)Nc2ccc3c(c2)CC(=O)N([C@@H](C)CO)C[C@@H](C)[C@H](CN(C)C(=O)NC(C)C)O3)cc1, COc1ccc(NC(=O)Nc2ccc3c(c2)CC(=O)N([C@@H](C)CO)C[C@@H](C)[C@@H](CN(C)C(=O)NC(C)C)O3)cc1, CC(=O)c1cccc(OCC(=O)Nc2ccccc2N2CCOCC2)c1, COCCCn1c(=O)/c(=C\c2ccccc2OC(F)F)s/c1=C(/C#N)C(N)=O, Cc1cc(C)c(C)c(S(=O)(=O)Nc2ccc(OCC(=O)O)cc2)c1C, Cc1cc(O)c(C(C)C)cc1N=Nc1ccccc1C(=O)O, Cc1ccc(C)c(S(=O)(=O)Nc2ccc(O)c3ccccc23)c1, Cc1ccc(C(=O)Oc2ccc(C(=S)N3CCOCC3)cc2)cc1, CC(=O)c1cccc(NC(=O)C(C)N2CCc3ccccc3C2)c1 (stereo not given), C=CCn1cc(C(=O)N2CCc3ccccc3C2)c(=O)c2cc(S(=O)(=O)N(CC)CC)ccc21, Cc1ccc(CN2C(=O)C(C)(C)Oc3ccc(C(=O)N4CCCCC4)cc32)cc1, CCc1ccc(NC(=O)CN2CCc3ccccc3C2)cc1, CCc1cccc(NC(=O)Cc2cn(C)c3ccccc23)c1, Cc1noc(C)c1NC(=O)Nc1ccc2c(c1)CC(=O)N([C@@H](C)CO)C[C@H](C)[C@@H](CN(C)Cc1ccc(Cl)c(Cl)c1)O2
